# From PubChem BioAssay AID463165 (Johns Hopkins Ion Channel Center, 2010)
# Hit rate of the full screen: of about 310,000 compounds, about 1,400 (0.45%) were called active. The sample holds actives, similar compounds and a random draw of the others, so the mix is not that of the screen.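 Rule for the calls: active = B-score, a plate-corrected calcium signal, over three deviations above library mean, with baseline fluorescence within five deviations of library mean; inactive = the rest.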
# Target: Regulator of G-protein signaling 4 (Homo sapiens) (UniProt P49798)
# Sequence (P49798 whole entry, looked up): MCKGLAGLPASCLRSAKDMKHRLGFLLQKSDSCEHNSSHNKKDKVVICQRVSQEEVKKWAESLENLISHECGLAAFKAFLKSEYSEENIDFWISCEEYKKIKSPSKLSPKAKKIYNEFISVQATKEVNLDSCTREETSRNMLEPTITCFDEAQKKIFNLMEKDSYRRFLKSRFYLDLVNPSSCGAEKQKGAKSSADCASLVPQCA
# Assay: RGS4 inhibitors, primary screen, cell-based, HEK293 M3R inducible RGS4, calcium flux (AID 463165);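 note: RGS4 expression induced by doxycycline in cells with stable M3 receptor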;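 for B-score: B-score is computed from the integrated fluorescence ratio over baseline after carbachol; higher B-score means a larger calcium signal and so more RGS4 inhibition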
# Conditions: Fluo-4 calcium flux, at 10 µM; B-score: hits give high values unless noted; outcome: triggered by carbachol at its EC20 unless noted
SMILES,outcome,B-score
Cc1ccc2c(c1)=C/C(=C\c1c(O)[nH]c(=O)[nH]c1=O)C(=O)N=2,,5.31 (active)
CC(C)(C)c1ccc(OC(=O)N2CCCCC2)cc1,inactive,
O=c1[nH]c(O)c(C=Nc2cc(F)cc(F)c2)c(=O)[nH]1,inactive [setting not given],
O=C(N/N=C/c1c(O)n(C2CC2)c(=S)[nH]c1=O)c1ccccc1,inactive [setting not given],
C=CC12CN(C)[C@@H]3C4CO[C@H](C[C@H]41)[C@]1(C(=O)Nc4ccccc41)[C@@H]32 (stereo not given in full),inactive,
O=C1NC(=O)N(Cc2ccco2)C(=O)/C1=C\c1ccc(-c2ccc(F)cc2)o1,,15.5 (active)
CC(C)c1ccc(OCC(=O)N2CCCN(C)CC2)cc1,inactive,
O=C1NC(=O)N(Cc2ccco2)C(=O)/C1=C\c1cccn1CCOc1ccccc1,inactive [setting not given],
O=C1NC(=O)N(c2ccccc2)C(=O)/C1=C/c1ccc([N+](=O)[O-])s1,,4.87 (active)
COC(=O)C1=C(c2ccccc2)C[C@@H]2CC[C@H]1N2C(=O)NCc1ccco1,inactive,
O=c1[nH]c(=O)n(Cc2ccccc2)c(O)c1/C=N/Nc1c(F)c(F)c(F)c(F)c1F,inactive [setting not given],
Cc1cc(/C=C2/C(=O)NC(=O)N(Cc3ccco3)C2=O)c(C)n1-c1ccc(C(=O)O)cc1,inactive [setting not given],
O=C1N=c2ccccc2=C/C1=C\c1c(O)[nH]c(=S)[nH]c1=O,inactive [setting not given],
CN(C)CC1Oc2ccccc2OC1(O)c1ccccc1 (stereo not given),inactive,
O=C(N/N=C/c1c(O)n(Cc2ccccc2)c(=O)[nH]c1=O)c1ccccc1,,5.25 (active)
O=C(CCNS(=O)(=O)c1ccccc1)Nc1ccc(Cl)cc1C(=O)c1ccccc1,inactive,
COC(=O)CN1C(=O)C2(C(C(=O)OC)=C(N)Oc3ccccc32)C2=C1CC(C)(C)CC2=O (stereo not given),inactive,
CC1CCC(N(C)C2CCN(C)CC2)CC1 (stereo not given),inactive,
Cc1cccc(N2C(=O)NC(=O)/C(=C\c3cnn(-c4ccccc4)c3)C2=O)c1,inactive [setting not given],
O=C1NC(=O)N(c2ccc(F)cc2)C(=O)/C1=C/c1ccc2c(c1)CCCN2Cc1ccccc1,inactive [setting not given],
